In publication PMC5540273 (PLoS ONE, 2017):

Assays:
Details in all cases: concentration: 1 μM, replicates: in singlicate; n = 1
[1] = test system: AAK1
[2] = test system: ABL1-nonphosphorylated
[3] = test system: ABL1-phosphorylated
[4] = test system: ABL2
[5] = test system: ACVR1B
[6] = test system: ACVR1
[7] = test system: ACVR2A
[8] = test system: ACVR2B
[9] = test system: ACVRL1
[10] = test system: T1, ADCK3
T1 construct: gene CABC1

[11] = test system: ADCK4
[12] = test system: AKT1
[13] = test system: AKT2
[14] = test system: AKT3
[15] = test system: ALK
[16] = test system: T2, AMPK-alpha1
T2 construct: gene PRKAA1

[17] = test system: T3, AMPK-alpha2
T3 construct: gene PRKAA2

[18] = test system: ANKK1
[19] = test system: T4, ARK5
T4 construct: gene NUAK1

[20] = test system: T5, ASK1
T5 construct: gene MAP3K5
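Note: KINOMEscan kinase panel screen.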

CN1CCN(Cc2cccc(-c3ccc4c(Nc5ccc(Oc6ccccc6)cc5)ccnc4c3)c2)CC1 [GW578342]
%Inh [1]: 10%
%Inh [2]: 91.6%
%Inh [3]: 20%
%Inh [4]: 23%
%Inh [5]: 0%
%Inh [6]: 0%
%Inh [7]: 0%
%Inh [8]: 0%
%Inh [9]: 0%
%Inh [10]: 8%
%Inh [11]: 9%
%Inh [12]: 0%
%Inh [13]: 11%
%Inh [14]: 0%
%Inh [15]: 23%
%Inh [16]: 8%
%Inh [17]: 0%
%Inh [18]: 6%
%Inh [19]: 0%
%Inh [20]: 0%

Cn1cc(-c2ccc3c(c2)CCN3C(=O)Cc2cccc(Cl)c2)c2c(N)ncnc21 [GSK2606590]
%Inh [1]: 30%
%Inh [2]: 78%
%Inh [3]: 30%
%Inh [4]: 53%
%Inh [5]: 0%
%Inh [6]: 0%
%Inh [7]: 0%
%Inh [8]: 53%
%Inh [9]: 0%
%Inh [10]: 0%
%Inh [11]: 1%
%Inh [12]: 0%
%Inh [13]: 10%
%Inh [14]: 0%
%Inh [15]: 30%
%Inh [16]: 4%
%Inh [17]: 20%
%Inh [18]: 0%
%Inh [19]: 13%
%Inh [20]: 9%

CC(=O)Nc1nc2cnc(Nc3cc(NC(=O)c4cccc(C5(C#N)CC5)c4Cl)ccc3C)nc2s1
%Inh [1]: 23%
%Inh [2]: 99%
%Inh [3]: 59%
%Inh [4]: 70%
%Inh [5]: 0%
%Inh [6]: 0%
%Inh [7]: 0%
%Inh [8]: 0%
%Inh [9]: 0%
%Inh [10]: 0%
%Inh [11]: 0%
%Inh [12]: 7%
%Inh [13]: 13%
%Inh [14]: 0%
%Inh [15]: 0%
%Inh [16]: 7%
%Inh [17]: 21%
%Inh [18]: 0%
%Inh [19]: 2%
%Inh [20]: 0%

O=C(Nc1cccc(-c2nn3ncccc3c2-c2ccnc(Nc3ccccc3)n2)c1)c1c(F)cccc1F [GSK198271]
%Inh [1]: 17%
%Inh [2]: 60%
%Inh [3]: 6%
%Inh [4]: 42%
%Inh [5]: 0%
%Inh [6]: 21%
%Inh [7]: 0%
%Inh [8]: 25%
%Inh [9]: 0%
%Inh [10]: 3%
%Inh [11]: 31%
%Inh [12]: 0%
%Inh [13]: 16%
%Inh [14]: 0%
%Inh [15]: 38%
%Inh [16]: 12%
%Inh [17]: 15%
%Inh [18]: 69%
%Inh [19]: 38%
%Inh [20]: 0%

CCn1c(-c2nonc2N)nc2c(C#CC(C)(C)O)nc(OC[C@H](N)c3ccccc3)cc21 [GSK943949]
%Inh [1]: 0%
%Inh [2]: 0%
%Inh [3]: 0%
%Inh [4]: 0%
%Inh [5]: 0%
%Inh [6]: 0%
%Inh [7]: 0%
%Inh [8]: 0%
%Inh [9]: 0%
%Inh [10]: 0%
%Inh [11]: 0%
%Inh [12]: 95.8%
%Inh [13]: 98.8%
%Inh [14]: 95.8%
%Inh [15]: 19%
%Inh [16]: 0%
%Inh [17]: 3%
%Inh [18]: 0%
%Inh [19]: 18%
%Inh [20]: 0%

CSc1cccc2c(-c3ccncn3)c(-c3ccc(F)cc3)nn12 [GW514786]
%Inh [1]: 0%
%Inh [2]: 0%
%Inh [3]: 0%
%Inh [4]: 12%
%Inh [5]: 43%
%Inh [6]: 0%
%Inh [7]: 0%
%Inh [8]: 7%
%Inh [9]: 0%
%Inh [10]: 68%
%Inh [11]: 35%
%Inh [12]: 0%
%Inh [13]: 0%
%Inh [14]: 4%
%Inh [15]: 29%
%Inh [16]: 32%
%Inh [17]: 0%
%Inh [18]: 0%
%Inh [19]: 12%
%Inh [20]: 0%

CCCCc1nn2ncccc2c1-c1ccnc(Nc2ccc(N3CCN(C)CC3)cc2)n1 [GW684941]
%Inh [1]: 21%
%Inh [2]: 95.8%
%Inh [3]: 98.8%
%Inh [4]: 96.8%
%Inh [5]: 67%
%Inh [6]: 89%
%Inh [7]: 16%
%Inh [8]: 35%
%Inh [9]: 51%
%Inh [10]: 96.7%
%Inh [11]: 93.1%
%Inh [12]: 0%
%Inh [13]: 0%
%Inh [14]: 0%
%Inh [15]: 72%
%Inh [16]: 5%
%Inh [17]: 9%
%Inh [18]: 0%
%Inh [19]: 62%
%Inh [20]: 0%

COc1cccc(NC(=O)NC2CCN(c3ccnc(Nc4cc(OC)c(OC)c(OC)c4)n3)C2)c1 (stereo not shown) [GSK1379763]
%Inh [1]: 74%
%Inh [2]: 0%
%Inh [3]: 0%
%Inh [4]: 0%
%Inh [5]: 0%
%Inh [6]: 0%
%Inh [7]: 89%
%Inh [8]: 0%
%Inh [9]: 0%
%Inh [10]: 0%
%Inh [11]: 59%
%Inh [12]: 0%
%Inh [13]: 7%
%Inh [14]: 0%
%Inh [15]: 45%
%Inh [16]: 0%
%Inh [17]: 0%
%Inh [18]: 40%
%Inh [19]: 18%
%Inh [20]: 0%
